Results filed as inconclusive are left out. Active and inactive are the calls of the source. Calls come from the whole dose curve; as a rule, active = well fitted activation curve with a large enough effect; inconclusive = small, poorly fitted or top-dose-only effect; inactive = flat fitted curve, though single readings scatter.
Molecular target: Relaxin receptor 2 (Homo sapiens) (UniProt Q8WXD0)
Test: qHTS Assay for Agonists of the Relaxin Receptor RXFP1: RXFP2 Hit Validation; note: nearly all actives have a fitted effect of over 65% in size;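 for activation: 0% = buffer only basal cAMP and 100% = 29 nM porcine relaxin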
Conditions: HEK293 RXFP2 cAMP TR-FRET, 30 min; series mostly up to 115 µM; activation: at the top concentration
Outline: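 Concentration-response EC50s (Hill equation) come from a cAMP TR-FRET assay in HEK293 RXFP2 cells, compound for 30 min at 37C with PDE4 inhibitor.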
Potency is the fitted concentration of half-maximal effect.

Chain of Relaxin receptor 2 (Homo sapiens) (Q8WXD0 whole entry, looked up): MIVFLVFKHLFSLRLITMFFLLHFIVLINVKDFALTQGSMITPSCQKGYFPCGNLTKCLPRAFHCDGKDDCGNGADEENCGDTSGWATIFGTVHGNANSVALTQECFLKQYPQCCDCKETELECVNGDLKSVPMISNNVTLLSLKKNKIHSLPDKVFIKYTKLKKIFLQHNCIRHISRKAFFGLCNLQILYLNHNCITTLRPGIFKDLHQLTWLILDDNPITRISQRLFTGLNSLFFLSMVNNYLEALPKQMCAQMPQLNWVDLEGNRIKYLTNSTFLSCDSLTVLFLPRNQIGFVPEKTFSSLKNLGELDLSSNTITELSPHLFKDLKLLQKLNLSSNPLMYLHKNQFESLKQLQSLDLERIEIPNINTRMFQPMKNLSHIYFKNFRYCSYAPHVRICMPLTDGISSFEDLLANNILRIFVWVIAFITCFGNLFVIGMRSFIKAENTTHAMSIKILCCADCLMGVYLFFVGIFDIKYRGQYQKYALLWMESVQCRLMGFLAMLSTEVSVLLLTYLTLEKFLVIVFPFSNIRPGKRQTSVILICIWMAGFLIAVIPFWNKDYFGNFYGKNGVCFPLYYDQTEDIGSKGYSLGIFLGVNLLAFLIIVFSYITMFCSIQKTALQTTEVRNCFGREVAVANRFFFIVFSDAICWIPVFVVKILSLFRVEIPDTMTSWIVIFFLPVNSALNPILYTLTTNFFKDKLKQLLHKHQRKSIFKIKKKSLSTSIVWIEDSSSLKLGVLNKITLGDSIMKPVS

activation, inactive:
CN(C)CCCn1c(SCC(=O)Nc2nc(-c3cccc(Br)c3)cs2)nc2ccccc2c1=O -4.88%
COc1cc(-c2nnc(SCC(=O)N(C)C3CCS(=O)(=O)C3)o2)cc(OC)c1OC (stereo not drawn) 4.39% [at 44.7 µM]
Cc1cc(C)c(C(=O)CSc2n[nH]c(=O)n2C2CC2)cc1C -0.257%
COC(=O)c1c(N2C(=O)CC(Sc3ncccc3C(=O)O)C2=O)sc(C)c1C (stereo not drawn) -7.17%
CC(NC(=O)c1ccccc1NC(=O)c1ccco1)C(=O)O (stereo not drawn) 4.16% [at 125 µM]
O=C(Nc1ccccc1C(=O)NCc1ccc(Cl)cc1)c1ccco1 -1.91% [at 125 µM]
CN(C)c1ccc2nc3c(=O)[nH]c(=O)nc-3n(CC(O)C(O)C(O)CO)c2c1 (stereo not drawn) 15.5%
C=C(C)C(=O)Nc1cccc(C2=NOC3(C2)C[C@@H](C(N)=O)N(C(=O)c2ccc(Cl)cc2)C3)c1 (stereo partly drawn) 3.65%
COc1ccc(S(=O)(=O)Nc2ccccn2)c(C)c1C 1.66% [at 44.7 µM]
O=C(Nc1ccccc1C(=O)NCc1ccco1)c1ccco1 13% [at 125 µM]
O=C(Nc1ccccc1C(=O)NCc1ccccc1)c1ccco1 5.45% [at 125 µM]
CN(C)c1ccc(C(=S)N2CCN(S(=O)(=O)c3ccccc3)CC2)cc1 7.33%
COc1ccc(/C=C2/SC(=O)N(CC(=O)Nc3cc(C)on3)C2=O)cc1OC -62%
CCC(=O)Nc1ccc(-n2nnnc2SCC(=O)NNC(=O)c2ccco2)cc1 -5%
Cc1ccc2cc(CN(C(=O)c3cccs3)c3ccccc3)c(=O)[nH]c2c1 5.18%
Cc1ccc(-c2ccc3nnc(SCC(=O)NCC4CCCO4)n3n2)cc1 (stereo not drawn) -9.14%
CC(=O)CCCCn1c(=O)c2c(ncn2C)n(C)c1=O 25.5%

Potency, active:
CN1C(=O)c2ccc(C(=O)Nc3ccc(Br)cn3)cc2C1=O 21.8 µM
NC(=S)c1cc2ccc(O)cc2oc1=O 4.88 µM
CC1(C)O[C@@H]2[C@H](O1)[C@@H](COS(=O)(=O)O)O[C@H]2n1cnc2c(N)ncnc21 6.15 µM
Nc1ncnc2c1ncn2[C@@H]1O[C@H](COS(=O)(=O)O)[C@@H](O)[C@H]1O 12.3 µM
CCc1nnc(NC(=O)CSc2nc(C)nc3c2c(=O)n(C)c(=O)n3C)s1 10.9 µM
O=C(O)c1cc(-c2ccco2)nc2ccc(Br)cc12 17.3 µM
COC(=O)Cn1cnc2c(C#N)c3n(c2c1=O)CCCC3 30.9 µM
Cc1cc(C)n2nc(C(=O)Nc3ccc4c(c3)OCCO4)nc2n1 6.9 µM
CCc1ccc2n(-c3ccc(OC)cc3)c([S-])c(C(=O)Nc3cc(C)cc(C)c3)[n+]2c1 30.8 µM
Cc1cccn2c(=O)c(/C=C3\SC(=S)NC3=O)c(NCCCN3CCOCC3)nc12 4.35 µM
S=c1nc[nH]c2c1[nH]c1ccccc12 6.9 µM
O=c1c2ccccc2cnn1Cc1n[nH]c(=S)n1-c1ccc(F)c(Cl)c1 15.5 µM
Cc1cc(C(=O)COC(=O)Cn2cnc3c2c(=O)n(C)c(=O)n3C)c(C)n1C 15.5 µM
CCOc1ccc(NC(=O)CSc2ccc3nnc(-c4cccnc4)n3n2)cc1 34.6 µM
CC(C)Oc1ccc(S(=O)(=O)N2CCOCC2)cc1NC(=O)c1cc([N+](=O)[O-])ccc1N1CCOCC1 29.8 µM
CCOC(=O)CNC(=O)CSc1nc2c(C)cccc2cc1CC 19.4 µM
